The panel holds about 79,000 compounds, 15% with a hit somewhere; the sample as a whole holds those more often. A number with no mark means an inactive call. The source made the active and inactive calls. Rule as the data show it: active = growth inhibition above about 70%; inactive = the rest.
Assays:
[1] = NCI Yeast Anticancer Drug Screen. Data for the rad52 strain (AID 147);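 also: 0% = growth of vehicle-treated control cultures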; conditions: S. cerevisiae rad52 mutant growth inhibition, active compounds read high
In short: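 Read-out: growth inhibition versus vehicle-treated controls. Cells were a DNA repair-deficient yeast strain treated with compounds.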

[2] = NCI Yeast Anticancer Drug Screen. Data for the wt1 strain (AID 149);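 also: 0% = growth of vehicle-treated wt1 cultures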; conditions: S. cerevisiae wt1 strain (SPY 50644) growth inhibition, active compounds read high
In short: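 Each compound is tested on wt1 yeast and the loss of growth versus vehicle gives the inhibition value.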

[3] = NCI Yeast Anticancer Drug Screen. Data for the rad50EPP+ strain (AID 151);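 also: 0% = growth of vehicle-treated control cultures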; conditions: S. cerevisiae rad50 mutant strain, active compounds read high
In short: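 Growth inhibition read against vehicle controls in rad50EPP+ yeast, a strain altered in DNA damage repair, after compound exposure.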

[4] = NCI Yeast Anticancer Drug Screen. Data for the rad50 strain (AID 155);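 also: 0% = growth of vehicle-only cultures of the same strain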; conditions: S. cerevisiae rad50 strain growth inhibition, active compounds read high
In short: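 Vehicle-treated cultures provide the reference for the growth inhibition reported for compound-exposed, repair-deficient yeast.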

[5] = NCI Yeast Anticancer Drug Screen. Data for the mec2-1 strain (AID 157); conditions: S. cerevisiae mec2-1 strain, active compounds read high
In short: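 Yeast mec2-1 mutant treated with compound. Readout: growth inhibition vs vehicle controls.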

[6] = NCI Yeast Anticancer Drug Screen. Data for the rad14 strain (AID 159);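 also: 0% = growth of vehicle-treated control cultures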; conditions: S. cerevisiae rad14 strain growth inhibition, active compounds read high
In short: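 Inhibition of growth is reported for a repair-deficient yeast mutant following compound treatment, calculated relative to cultures that received vehicle.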

[7] = NCI Yeast Anticancer Drug Screen. Data for the sgs1 mgt1 strain (AID 161);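 also: 0% = growth of cultures given vehicle only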; conditions: S. cerevisiae sgs1 mgt1 strain, active compounds read high
In short: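 Mutant yeast exposed to compound; growth scored against vehicle-only wells.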

[8] = NCI Yeast Anticancer Drug Screen. Data for the CLN2oe strain (AID 163);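 also: 0% = growth of vehicle-only control cultures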; conditions: S. cerevisiae CLN2oe strain, active compounds read high
In short: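 Read-out: yeast growth inhibition, expressed relative to vehicle-only controls. The strain bears an engineered cell-cycle alteration.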

[9] = NCI Yeast Anticancer Drug Screen. Data for the cln2 rad14 strain (AID 165);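 also: 0% = growth equal to vehicle treated cultures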; conditions: S. cerevisiae cln2 rad14 strain, active compounds read high
In short: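 cln2 rad14 yeast strain; compound exposure; growth inhibition read vs vehicle controls.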

[10] = NCI Yeast Anticancer Drug Screen. Data for the bub3 strain (AID 167); conditions: S. cerevisiae bub3 mutant strain, active compounds read high
In short: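 Mutant yeast screening strain plus compound; vehicle-treated cultures serve as the 0% inhibition reference.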

[11] = NCI Yeast Anticancer Drug Screen. Data for the wt2 strain (AID 169); conditions: S. cerevisiae wt2 strain growth inhibition, active compounds read high
In short: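 Read-out: growth inhibition versus vehicle-treated control cultures after compound exposure of the yeast strain.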

[12] = NCI Yeast Anticancer Drug Screen. Data for the mlh1 strain (AID 171);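 also: 0% = growth of vehicle-treated control cultures of the same strain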; conditions: S. cerevisiae mlh1 strain growth inhibition, active compounds read high
In short: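 Read-out: growth inhibition versus vehicle controls. Strain: engineered yeast with a defined DNA repair or cell cycle defect, compound-treated.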

[13] = NCI Yeast Anticancer Drug Screen. Data for the sgs1 strain (AID 173);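 also: 0% = growth of vehicle-only control cultures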; conditions: S. cerevisiae sgs1 mutant, active compounds read high
In short: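 Read-out: yeast growth inhibition relative to vehicle controls, following compound exposure of a strain with a defined DNA repair/cell cycle alteration.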

[14] = NCI Yeast Anticancer Drug Screen. Data for the mlh1 rad18 strain (AID 175); conditions: S. cerevisiae mlh1 rad18 strain growth inhibition, active compounds read high
In short: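 Yeast w/ defined DNA-repair lesions; compound exposure; growth vs vehicle controls → % inhibition.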

[15] = NCI Yeast Anticancer Drug Screen. Data for the rad18 strain (AID 177); conditions: S. cerevisiae rad18 mutant growth inhibition, active compounds read high
In short: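 Readout: growth inhibition vs vehicle controls. Cells: genetically altered yeast strain, DNA repair defect.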

[16] = at 5.0 µM (retest, dose inferred, filed as 0.5)
[17] = at 50.0 µM (retest, dose inferred, filed as 5.0)

SMILES: BrC/C=C/C[P+](c1ccccc1)(c1ccccc1)c1ccccc1
- growth inhibition ([1]; at 1.2 µM): 8%
- growth inhibition ([1]; at 3.7 µM): 27%
- growth inhibition ([1]; at 11.0 µM): 96% (active)
- growth inhibition ([1]; at 33.0 µM): 98% (active)
- growth inhibition ([1]; at 100.0 µM): 99% (active)
- growth inhibition ([2]; at 1.2 µM): 4%
- growth inhibition ([2]; at 3.7 µM): 9%
- growth inhibition ([2]; at 11.0 µM): 94% (active)
- growth inhibition ([2]; at 33.0 µM): 98% (active)
- growth inhibition ([2]; at 100.0 µM): 98% (active)
- growth inhibition ([3]; at 1.2 µM): -12%
- growth inhibition ([3]; at 3.7 µM): -14%
- growth inhibition ([3]; at 11.0 µM): -8%
- growth inhibition ([3]; at 33.0 µM): 45%
- growth inhibition ([3]; at 100.0 µM): 91% (active)
- growth inhibition ([4]; at 1.2 µM): 7%
- growth inhibition ([4]; at 3.7 µM): 13%
- growth inhibition [4, 16]: 79% (active)
- growth inhibition ([4]; at 11.0 µM): 93% (active)
- growth inhibition ([4]; at 33.0 µM): 98% (active)
- growth inhibition [4, 17]: 79% (active)
- growth inhibition ([4]; at 50.0 µM): 90% (active)
- growth inhibition ([4]; at 100.0 µM): 98% (active)
- growth inhibition ([5]; at 1.2 µM): 5%
- growth inhibition ([5]; at 3.7 µM): 12%
- growth inhibition [5, 16]: 23%
- growth inhibition ([5]; at 11.0 µM): 96% (active)
- growth inhibition ([5]; at 33.0 µM): 98% (active)
- growth inhibition [5, 17]: 23%
- growth inhibition ([5]; at 50.0 µM): 92.9% (active)
- growth inhibition ([5]; at 100.0 µM): 99% (active)
- growth inhibition ([6]; at 1.2 µM): 5%
- growth inhibition ([6]; at 3.7 µM): 7%
- growth inhibition ([6]; at 11.0 µM): 96% (active)
- growth inhibition ([6]; at 33.0 µM): 99% (active)
- growth inhibition ([6]; at 100.0 µM): 99% (active)
- growth inhibition [7, 16]: 18%
- growth inhibition [7, 17]: 18%
- growth inhibition ([7]; at 50.0 µM): 92% (active)
- growth inhibition ([8]; at 1.2 µM): -3%
- growth inhibition ([8]; at 3.7 µM): 10%
- growth inhibition ([8]; at 11.0 µM): 94% (active)
- growth inhibition ([8]; at 33.0 µM): 98% (active)
- growth inhibition ([8]; at 100.0 µM): 99% (active)
- growth inhibition [9, 16]: 47%
- growth inhibition [9, 17]: 47%
- growth inhibition ([9]; at 50.0 µM): 87.7% (active)
- growth inhibition ([10]; at 1.2 µM): -5%
- growth inhibition ([10]; at 3.7 µM): -7%
- growth inhibition [10, 16]: 18%
- growth inhibition ([10]; at 11.0 µM): 94% (active)
- growth inhibition ([10]; at 33.0 µM): 98% (active)
- growth inhibition [10, 17]: 18%
- growth inhibition ([10]; at 50.0 µM): 88.7% (active)
- growth inhibition ([10]; at 100.0 µM): 98% (active)
- growth inhibition ([11]; at 1.2 µM): 3%
- growth inhibition ([11]; at 3.7 µM): 9%
- growth inhibition ([11]; at 11.0 µM): 95% (active)
- growth inhibition ([11]; at 33.0 µM): 98% (active)
- growth inhibition ([11]; at 100.0 µM): 99% (active)
- growth inhibition ([12]; at 1.2 µM): -5%
- growth inhibition ([12]; at 3.7 µM): 1%
- growth inhibition ([12]; at 11.0 µM): 83% (active)
- growth inhibition ([12]; at 33.0 µM): 98% (active)
- growth inhibition ([12]; at 100.0 µM): 99% (active)
- growth inhibition ([13]; at 1.2 µM): 4%
- growth inhibition ([13]; at 3.7 µM): 10%
- growth inhibition ([13]; at 11.0 µM): 95% (active)
- growth inhibition ([13]; at 33.0 µM): 98% (active)
- growth inhibition ([13]; at 100.0 µM): 99% (active)
- growth inhibition [14, 16]: 43%
- growth inhibition [14, 17]: 43%
- growth inhibition ([14]; at 50.0 µM): 87.7% (active)
- growth inhibition ([15]; at 1.2 µM): 9%
- growth inhibition ([15]; at 3.7 µM): 33%
- growth inhibition ([15]; at 11.0 µM): 96% (active)
- growth inhibition ([15]; at 33.0 µM): 98% (active)
- growth inhibition ([15]; at 100.0 µM): 98% (active)

From PubChem BioAssay (NCI)
